Records with an inconclusive call do not appear. Entries that show only a call come without a potency. Calls of active or inactive are those of the source. Calls come from the whole dose curve; as a rule, active = well fitted curve in the direction sought with a large enough effect; inconclusive = small, poorly fitted or top-dose-only effect, or another doubt; inactive = no such curve, though single readings can be large; an effect the other way counts as inactive or inconclusive.

Experiment [1] deals with Voltage-gated inwardly rectifying potassium channel KCNH2 (Homo sapiens) (UniProt Q12809). Nature of the experiment: qHTS Assay for Small Molecule Inhibitors of the Human hERG Channel Activity (AID 588834).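 Note: lower thallium flux fluorescence means stronger hERG block; nearly all actives have a fitted effect of over 50% in size.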 Note: potency is the fitted concentration of half-maximal effect. The note with it: U2OS BacMam hERG, FluxOR thallium flux fluorescence; series mostly up to 46.1 µM. The method, boiled down: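 Kinetic FDSS fluorescence; U2OS + hERG BacMam (~100 virus particles/cell); FluxOR Tl+ flux; ~10 min cpd; AC50 (Hill).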
Voltage-gated inwardly rectifying potassium channel KCNH2 (Homo sapiens), sequence (Q12809 whole entry, looked up): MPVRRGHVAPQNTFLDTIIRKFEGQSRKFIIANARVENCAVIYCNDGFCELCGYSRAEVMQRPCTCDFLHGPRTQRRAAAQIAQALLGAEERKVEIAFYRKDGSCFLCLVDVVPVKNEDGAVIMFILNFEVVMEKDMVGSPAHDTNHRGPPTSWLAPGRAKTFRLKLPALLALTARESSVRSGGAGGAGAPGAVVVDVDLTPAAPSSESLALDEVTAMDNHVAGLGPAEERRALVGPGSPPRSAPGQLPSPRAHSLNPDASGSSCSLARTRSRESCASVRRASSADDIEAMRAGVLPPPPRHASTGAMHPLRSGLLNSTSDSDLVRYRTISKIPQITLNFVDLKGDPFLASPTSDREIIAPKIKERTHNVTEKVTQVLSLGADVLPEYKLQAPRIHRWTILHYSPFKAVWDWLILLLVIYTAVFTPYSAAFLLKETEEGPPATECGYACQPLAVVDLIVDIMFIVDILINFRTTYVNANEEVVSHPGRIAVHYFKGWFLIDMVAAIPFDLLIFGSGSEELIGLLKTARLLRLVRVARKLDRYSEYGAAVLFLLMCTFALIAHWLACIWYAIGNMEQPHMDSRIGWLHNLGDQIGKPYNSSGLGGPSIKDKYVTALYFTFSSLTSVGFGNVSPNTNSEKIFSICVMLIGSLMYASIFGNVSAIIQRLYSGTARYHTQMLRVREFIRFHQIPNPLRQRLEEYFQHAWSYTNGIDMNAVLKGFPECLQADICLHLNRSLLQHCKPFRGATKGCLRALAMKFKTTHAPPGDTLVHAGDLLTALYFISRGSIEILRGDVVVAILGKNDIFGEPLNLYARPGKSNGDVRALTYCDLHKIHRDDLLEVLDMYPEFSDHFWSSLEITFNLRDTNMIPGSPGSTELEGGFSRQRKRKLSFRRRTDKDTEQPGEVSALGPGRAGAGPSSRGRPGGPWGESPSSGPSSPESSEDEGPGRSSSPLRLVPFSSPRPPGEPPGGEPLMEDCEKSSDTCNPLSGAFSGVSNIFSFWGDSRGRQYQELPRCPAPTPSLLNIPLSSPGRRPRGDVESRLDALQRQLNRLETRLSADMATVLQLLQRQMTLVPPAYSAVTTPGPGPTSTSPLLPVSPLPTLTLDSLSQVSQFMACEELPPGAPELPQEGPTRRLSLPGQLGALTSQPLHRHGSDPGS
Background: In qHTS, concentration-response curves come from the screen itself.

For experiment [2], the target named is Luciferin 4-monooxygenase (Photinus pyralis) (UniProt P08659). The experiment in a line: Biochemical firefly luciferase enzyme assay for NPC (AID 624030).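 Note: purified P. pyralis luciferase at 10 nM with luciferin and ATP substrate; nearly all actives have a fitted effect of over 70% in size.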 As to conditions: purified P. pyralis luciferase, luminescence, 5 min; series mostly up to 58.6 µM. The method, boiled down: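 Purified P. pyralis luciferase at 10 nM in 50 mM Tris Acetate (final), luminescence read within 5 minutes of enzyme addition to compounds. Activity normalised to PTC124 versus DMSO; concentration-response curves classed by r2, magnitude and activity.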
Luciferin 4-monooxygenase (Photinus pyralis), sequence (P08659 whole entry, looked up): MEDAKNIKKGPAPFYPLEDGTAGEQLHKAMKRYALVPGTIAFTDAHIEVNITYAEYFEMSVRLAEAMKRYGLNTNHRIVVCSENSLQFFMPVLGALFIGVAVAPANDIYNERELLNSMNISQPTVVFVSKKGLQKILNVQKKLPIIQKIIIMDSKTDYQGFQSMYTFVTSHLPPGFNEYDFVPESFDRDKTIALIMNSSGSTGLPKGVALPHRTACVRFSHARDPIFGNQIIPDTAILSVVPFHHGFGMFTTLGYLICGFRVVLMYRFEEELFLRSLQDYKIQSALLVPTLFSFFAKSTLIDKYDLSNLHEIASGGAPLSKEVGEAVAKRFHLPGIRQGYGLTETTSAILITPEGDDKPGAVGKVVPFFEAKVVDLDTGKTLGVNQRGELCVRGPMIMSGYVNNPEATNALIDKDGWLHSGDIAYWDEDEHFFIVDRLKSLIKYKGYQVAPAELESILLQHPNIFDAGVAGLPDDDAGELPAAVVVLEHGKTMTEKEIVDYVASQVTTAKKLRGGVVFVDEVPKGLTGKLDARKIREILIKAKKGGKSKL

Experiment [3] can be described thus: S16 Schwann cell viability assay (CellTiter-Glo assay) (AID 624031).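 Note: cellular ATP luminescence as a viability measure; nearly all actives have a fitted effect of over 70% in size.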 As to conditions: S16 rat Schwann cells viability, 24 h; series mostly up to 57.5 µM. In outline:
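This viability control uses native rat S16 Schwann cells grown in DMEM plus 10% FBS. After a 24 h compound treatment at 37 °C, CellTiter-Glo luminescence reports ATP content, scaled against DMSO-treated and cell-free wells.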
In general terms: In ATP-based viability assays light output follows the ATP content of the culture.

Experiment [4] in a line: S16 Schwann cell PMP22 intronic element firefly luciferase assay (AID 624032). Note: nearly all actives have a fitted effect of over 30% in size. As to conditions: S16 rat Schwann cells, PMP22 element FLuc, 24 h; series mostly up to 57.5 µM. The method, boiled down:
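Rat S16 Schwann cells stably carrying firefly luciferase driven by a PMP22 intronic element, in 10% FBS, treated 24 h at 37 C. ONE-Glo luminescence normalized to PTC124 control and DMSO (0%); curves classed by r2, magnitude and activity.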

`C=C1CC[C@H](O)CC1=C/C=C1\CCC[C@]2(C)[C@@H]([C@H](C)/C=C/[C@H](C)C(C)C)CC[C@@H]12`: in experiment [1], the Potency entry was “inactive”.
Take `C=CC1=C(C(=O)O)N2C(=O)[C@@H](NC(=O)/C(=N\O)c3csc(N)n3)[C@H]2SC1` (stereo in doubt): the Potency entry in experiment [1] is “inactive”.
Turning to `COc1cc2c(cc1OC)[C@@H](c1ccccc1)CN(C)CC2`, the Potency result in experiment [1] is “inactive”.
`NC(=O)OC[C@@H]1[C@H](NC(=O)/C(=N\OCC(=O)O)c2csc(N)n2)C(=O)N1S(=O)(=O)O`: the Potency entry in experiment [1] was “inactive”.
With `Cc1c(N)nc([C@H](CC(N)=O)NC[C@H](N)C(N)=O)nc1C(=O)N[C@H](C(=O)N[C@H](C)[C@@H](O)[C@H](C)C(=O)N[C@H](C(=O)NCCc1nc(-c2nc(C(=O)NCCCCN=C(N)N)cs2)cs1)[C@@H](C)O)[C@@H](O[C@@H]1O[C@@H](CO)[C@@H](O)[C@H](O)[C@@H]1O[C@H]1O[C@H](CO)[C@@H](O)[C@H](OC(N)=O)[C@@H]1O)c1cnc[nH]1`, the Potency entry in experiment [1] was “inactive”.
Consider `COC1[C@@H](O[C@@H]2O[C@H](C)[C@@H](O[C@H]3C[C@@](C)(O)[C@H](OC(=O)CC(C)C)[C@H](C)O3)[C@H](N(C)C)[C@H]2O)[C@@H](CC=O)C[C@@H](C)[C@@H](O)/C=C/C=C/C[C@@H](C)OC(=O)C[C@H]1OC(C)=O` (stereo partly drawn), for which, in experiment [1], the Potency entry was “inactive”.
With `CC(C)(CO)[C@@H](O)C(=O)NCCCC(=O)O`, the Potency result in experiment [1] was “inactive”.
On the same count and under the same terms, to `CO/N=C(\C(=O)N[C@@H]1C(=O)N2C(C(=O)O)=C(CSc3nc(C)c(CC(=O)O)s3)CS[C@H]12)c1csc(N)n1` belongs “inactive”.
The same measure, in the same setting: the same measure for `CO/N=C(\C(=O)N[C@@H]1C(=O)N2C(C(=O)[O-])=C(C[n+]3ccc(N)n3CCO)CS[C@H]12)c1csc(N)n1`: “inactive”; for `CCCC1C(=O)N2C(N(C)C)=Nc3ccc(C)cc3N2C1=O` (stereo not drawn): “inactive”; for `C=C1[C@@H]2CC[C@@H](C2)C1(C)C`: “inactive”.
For the compound `C=C1CC[C@H](O)CC1=C/C=C1\CCC[C@]2(C)[C@@H]([C@H](C)CCCC(C)(C)O)CC[C@@H]12`, the Potency entry in experiment [1] is “inactive”.
For `CC(=O)Nc1c(I)c(C(=O)N[C@H]2C(O)O[C@H](CO)[C@@H](O)[C@@H]2O)c(I)c(N(C)C(C)=O)c1I` (stereo partly drawn), in experiment [1], the Potency result was “inactive”.
For the compound `CNCC(O)c1ccc(OC(=O)C(C)(C)C)c(OC(=O)C(C)(C)C)c1` (stereo not drawn), the Potency result in experiment [1] is “inactive”.
In the case of `C[C@]12CC[C@@H]3c4ccc(O)cc4CC[C@H]3[C@@H]1CC[C@@H]2OP(=O)(O)O`, the Potency entry in experiment [1] is “inactive”.
Regarding `O=C(O)c1ccc(NC2OC[C@@H](O)[C@H](O)[C@H]2O)cc1` (stereo partly drawn), in experiment [1], the Potency entry is “inactive”.
Turning to `NC[C@@H]1O[C@H](O[C@H]2[C@@H](O)[C@H](O[C@@H]3[C@@H](O)[C@H](N)C[C@H](N)[C@H]3O[C@H]3O[C@H](CO)[C@@H](O)[C@H](O)[C@H]3N)O[C@@H]2CO)[C@H](N)[C@@H](O)[C@@H]1O`, the Potency result in experiment [1] is “inactive”.
As to `C[C@@H]1C[C@H]2[C@@H]3CCC4=CC(=O)C=C[C@]4(C)[C@@]3(F)[C@@H](O)C[C@]2(C)[C@@]1(O)C(=O)COC(=O)c1cccc(S(=O)(=O)O)c1`, the Potency result in experiment [1] is “inactive”.
`Cc1cccc(C)c1Nc1ncccc1C(=O)O`: the Potency result in experiment [1] was “inactive”.
As for `C=Cc1c(C)c2cc3nc(cc4[nH]c(cc5nc(cc1[nH]2)C(C)=C5CCC(=O)OC)c(CCC(=O)O)c4C)[C@@]1(C)C3=CC=C(C(=O)OC)[C@H]1C(=O)OC`, the Potency entry in experiment [1] is “inactive”.
Still for that read-out and setting: to `CN(C)CCC(O)(c1ccccc1)c1ccccc1Cl` (stereo not drawn) belongs 3160 nM (active); to `CC1=C(/C=C/C(C)=C/C=C/C(C)=C/C=C/C=C(C)/C=C/C=C(C)/C=C/C2=C(C)C[C@@H](O)CC2(C)C)C(C)(C)C[C@H](O)C1`, “inactive”; to `OC[C@H]1O[C@@H](O[C@H]2[C@H](O)[C@@H](O)[C@H](O)O[C@@H]2CO)[C@H](O)[C@@H](O)[C@@H]1O`, “inactive”.
As to `OC[C@@H](O)C(O)[C@H](O)CO`, in experiment [1], the Potency entry is “inactive”.
As to `CC(C)C[C@H](NC(=O)[C@@H](Cc1c[nH]c2ccccc12)NC(=O)[C@H](Cc1ccc(O)cc1)NC(=O)[C@H](CO)NC(=O)[C@H](Cc1c[nH]c2ccccc12)NC(=O)[C@H](Cc1cnc[nH]1)NC(=O)[C@@H]1CCC(=O)N1)C(=O)N[C@@H](CCCN=C(N)N)C(=O)N1CCC[C@@H]1C(=O)NCC(N)=O`, in experiment [1], the Potency entry was “inactive”.
On to `CC1(C)[C@@H]2CC[C@@]1(C)[C@H](OC(=O)CSC#N)C2`, for which the Potency entry in experiment [1] was “inactive”.
`NC[C@H]1O[C@H](O[C@H]2[C@H](O)[C@@H](O[C@H]3O[C@H](CO)[C@@H](O)[C@H](N)[C@H]3O)[C@H](N)C[C@@H]2N)[C@H](O)[C@@H](O)[C@@H]1O`: the Potency result in experiment [1] was “inactive”.
For `NC(N)=NCC1COC2(CCCCC2)O1` (stereo not drawn), in experiment [1], the Potency entry is “inactive”.
In the case of `CC1CS(=O)(=O)CCN1/N=C/c1ccc([N+](=O)[O-])o1` (stereo not drawn), in experiment [1], the Potency result is “inactive”.
`CN[C@@H]1[C@@H](O)[C@@H](O[C@@H]2[C@@H](O)[C@H](O[C@H]3O[C@H](CN)[C@@H](O)[C@H](O)[C@H]3O)[C@@H](N)C[C@H]2NC(=O)C(O)CN)OC[C@]1(C)O` (stereo partly drawn): the Potency entry in experiment [1] was “inactive”.
On the same count and under the same terms, to `CO[C@H]1O[C@@H]2O[C@@]3(C)CC[C@H]4[C@H](C)CC[C@@H]([C@H]1C)[C@@]24OO3` belongs “inactive”; to `NC(=O)[C@@H]1C[C@]2(NC(=O)NC2=O)c2cc(F)ccc2O1`, “inactive”; to `CC(C)[C@@H](C)/C=C/[C@@H](C)[C@H]1CC[C@H]2/C(=C/C=C3\C[C@@H](O)CC[C@@H]3C)CCC[C@]12C`, “inactive”.
For the compound `NS(=O)(=O)c1cc2c(cc1Cl)NC(Cc1ccccc1)NS2(=O)=O` (stereo not drawn), the Potency result in experiment [1] was “inactive”.
Take `OCCN1CCN(CC/C=C2/c3ccccc3Sc3ccc(Cl)cc32)CC1`: in experiment [1], the Potency is 1580 nM (active).
Consider `CCCCCCCCCCCCCCCCCCOCC(COP(=O)([O-])OCC[N+](C)(C)C)OC` (stereo not drawn), for which the Potency entry in experiment [1] is “inactive”.
As to `CCCCC(=O)O[C@H]1CC[C@H]2[C@@H]3CCc4cc(O)ccc4[C@H]3CC[C@]12C`, in experiment [1], the Potency entry was “inactive”.
Regarding `CCCCCCCCCCCCCC(=O)OCC(COP(=O)([O-])OCC[N+](C)(C)C)OC(=O)CCCCCCCCCCCCC` (stereo not drawn), the Potency result in experiment [1], in experiment [2] and in experiment [3] was “inactive” in each case.
On to `O=C(O)CCC/C=C\C[C@@H]1[C@@H](/C=C/[C@@H](O)COc2cccc(Cl)c2)[C@H](O)C[C@@H]1O`, for which the Potency entry in experiment [1], in experiment [2], in experiment [3] and in experiment [4] was “inactive” in each case.
As for `O=C(O)C1=C(CSc2nnnn2CS(=O)(=O)O)CS[C@@H]2[C@H](NC(=O)[C@H](O)c3ccccc3)C(=O)N12`, the Potency result in experiment [1], in experiment [2], in experiment [3] and in experiment [4] was “inactive” in each case.

The record behind these values is PubChem BioAssay (NCATS).
